Laboratory results taken from PubChem BioAssay (NCATS).
Records with an inconclusive call do not appear. The source made the active and inactive calls. Calls come from the whole dose curve; as a rule, active = well fitted cell-killing curve with a large enough effect; inconclusive = small, poorly fitted or top-dose-only effect, or effect the other way; inactive = flat fitted curve, though single readings scatter.

System: OV90
Assay: Primary qHTS to identify gynecologic anti-cancer compounds using libraries of approved drugs and bioactive compounds (AID 1345084); note: nearly all actives have a fitted effect of over 55% in size
Settings: Gynecologic cancer cell panel viability, ATPlite luminescence, 48 h; series mostly up to 57.5 µM; activity change, negative = cytotoxicity: at the top concentration
Summary of the method: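 Luminescence from the ATPlite ATP-monitoring reagent indicates viable cell number; lower signal means cytotoxicity. Cells received compound 16 h after seeding and were exposed for 48 h across five concentrations.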
% is set by controls: 0 for no effect and ±100 for the full control effect; potency is the fitted concentration of half-maximal effect.

Row | Compound | activity change, negative = cytotoxicity | Potency
1 | COc1ccc(CCc2nc3c(C)c(-c4c(C)noc4C)c(C)cc3n2CCN2CCOCC2)cc1 | -20.6% (inactive) | 
2 | COc1cc(NC(=O)c2cccc(-n3cc(NC(=O)Nc4cccc(C)c4)cn3)c2)cc(OC)c1OC | -9.42% (inactive) | 
3 | CN1CCN(c2ccc(OC(F)(F)F)c(Nc3ncc4c(n3)-c3c(c(C(N)=O)nn3CCO)CC4)c2)CC1 | -2.26% (inactive) | 
4 | CC(=O)OC1[C@H]2[C@@H](C[C@@H](C)[C@@H]3C=CC(=O)[C@@]13C)OC(=O)[C@@H]2C (stereo not given in full) | -30.3% (inactive) | 
5 | C=C1C(=O)O[C@@H]2C(OC(=O)/C(C)=C\C)/C(C)=C\C(=O)/C=C(\C)C[C@H](O)[C@@H]12 (stereo not given in full) | -12.4% [at 38.5 µM] (inactive) | 
6 | Cc1ccc(C(=O)Nc2ccc(CN3CCN(C)CC3)c(C(F)(F)F)c2)cc1C#Cc1cnc2[nH]ncc2c1 |  | 3.16 µM (active)
7 | N#CC(CCCN1CCC(O)(c2ccc(Cl)cc2)CC1)(c1ccccc1)c1ccccc1 |  | 15.8 µM (active)
8 | COCc1c(Cl)ccc2c1CC[C@H]2c1ncc[nH]1 | -5.82% (inactive) | 
9 | O=C(Nc1ccccc1Cl)c1cnc2ccc(C3CCNCC3)cn12 |  | 7.94 µM (active)
10 | CC(=O)O[C@H]1[C@H](O)C[C@@]2(C)C(CC[C@]3(C)C2CC=C2C4CC(C)(C)CC[C@]4(C(=O)O)CC[C@]23C)C1(C)C (stereo not given in full) | -2.48% [at 25.3 µM] (inactive) | 
11 | Cc1nc2ccc(-n3ncc(C(=O)c4cc5ccccc5[nH]4)c3N)cc2[nH]1 |  | 14.1 µM (active)
12 | COc1cc(CCO)ccc1O[C@@H]1O[C@H](CO)[C@@H](O)[C@H](O)[C@H]1O | 0.73% [at 38.5 µM] (inactive) | 
13 | Oc1cccc(C2NC(=S)Nc3cccc(F)c32)c1 (stereo not given) | 6.03% (inactive) | 
14 | Oc1ccc(-c2cnc3ccc(NCc4ccco4)nn23)cc1 | -11.7% (inactive) | 
15 | CC[C@@H](C)Nc1cc(C(=O)NC2CC3CCC(C2)N3c2ccc(C(=O)C3CC3)cn2)c(C)cc1C(N)=O (stereo not given in full) |  | 0.316 µM (active)
16 | COC(=O)C1=CO[C@@H](O[C@@H]2O[C@H](CO)[C@@H](O)[C@H](O)[C@H]2O)[C@H]2[C@@H]1C=C[C@]21C=C([C@H](C)OC(=O)/C=C/c2ccc(O)cc2)C(=O)O1 | -21.6% [at 25.3 µM] (inactive) | 
17 | C=C1[C@@H](OC(C)=O)CC[C@@]2(C)[C@@H](OC(C)=O)[C@H](OC(C)=O)C3=C(C)C[C@H](OC(=O)C(C)CC)[C@@H]([C@@H](OC(C)=O)[C@H]12)C3(C)C (stereo not given in full) | -22.2% [at 25.3 µM] (inactive) | 
18 | Cc1cc2ncc(C(=O)NCC(C)(C)NCC(=O)N3CCC[C@H]3C#N)cn2n1 | -25.5% (inactive) | 
19 | C=CC(=O)Nc1ccc2ncnc(Nc3cccc(Br)c3)c2c1 | 0.814% (inactive) | 
20 | COC(=O)N1CCC(n2ncc3c(N4CCOCC4)nc(-c4ccc(NC(=O)NC5CC5)cc4)nc32)CC1 |  | 0.501 µM (active)
